According to the supplement of paper PMC12340641:
Counter-ions that a name gives are not always drawn.

Columns and labels:
[1] = molecular target: IKZF1 (dCK*-IKZF1 fusion in HEK293FT) (UniProt Q13422); assay: inhibition of IKZF1 HTRF signal (DMSO = 0%, pomalidomide 10 uM = 100%); higher = lower IKZF1 protein level; settings: compound concentration: 5 uM, overnight (~20 h)
In short: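 After overnight treatment at 37 °C with 5 μM compound in single wells, HEK293FT cells (2000/well, 384-well) stably expressing an IKZF1 fusion were lysed for 30 min at room temperature. A commercial HTRF total-IKZF1 antibody kit was incubated with the lysate overnight, and the time-resolved FRET ratio at 665/620 nm was corrected for background. Data are given as percent inhibition of IKZF1 signal relative, on each plate, to vehicle and a reference degrader, set at 0% and 100% respectively.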

HEK293FT dCK*-only = assay: relative growth in counter assay (no AraC = 100%, AraC + DMSO = 0%); higher = more growth rescue independent of IKZF1; settings: compound concentration: 5 uM; AraC concentration: 0.3 uM; overnight pretreatment + 4 days AraC
In short: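 Counter assay in HEK293FT cells expressing dCK* alone (300/well, 384-well). Cells received 5 μM compound 2 h after seeding, then after overnight at 37 °C a nucleoside suicide substrate at 0.3 μM plus medium for 4 days. On day 5, Hoechst 33342-stained nuclei were counted by imaging. Relative growth was normalised per plate to wells without suicide substrate (100%) and substrate plus vehicle (0%).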

HEK293FT dCK*-IKZF1 = assay: relative growth recovery (pomalidomide 10 uM = 100%, DMSO = 0%); higher = more growth rescue (IKZF1 fusion degradation); settings: compound concentration: 5 uM; AraC concentration: 0.3 uM; overnight pretreatment + 4 days AraC
In short: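 Means of duplicates from different days are given for growth recovery, normalised per plate against a reference degrader and vehicle. The reference degrader set the 100% level and vehicle the 0% level. HEK293FT cells stably expressing a deoxycytidine kinase–IKZF1 fusion (300/well, 384-well) received 5 μM compound 2 h after seeding and, after overnight at 37 °C, 0.3 μM of a nucleoside suicide substrate plus medium for 4 days. Nuclei stained with Hoechst 33342 were then counted by whole-well imaging on day 5.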

Sequence of IKZF1 (dCK*-IKZF1 fusion in HEK293FT) (Q13422 whole entry, looked up, the tested form may be a part): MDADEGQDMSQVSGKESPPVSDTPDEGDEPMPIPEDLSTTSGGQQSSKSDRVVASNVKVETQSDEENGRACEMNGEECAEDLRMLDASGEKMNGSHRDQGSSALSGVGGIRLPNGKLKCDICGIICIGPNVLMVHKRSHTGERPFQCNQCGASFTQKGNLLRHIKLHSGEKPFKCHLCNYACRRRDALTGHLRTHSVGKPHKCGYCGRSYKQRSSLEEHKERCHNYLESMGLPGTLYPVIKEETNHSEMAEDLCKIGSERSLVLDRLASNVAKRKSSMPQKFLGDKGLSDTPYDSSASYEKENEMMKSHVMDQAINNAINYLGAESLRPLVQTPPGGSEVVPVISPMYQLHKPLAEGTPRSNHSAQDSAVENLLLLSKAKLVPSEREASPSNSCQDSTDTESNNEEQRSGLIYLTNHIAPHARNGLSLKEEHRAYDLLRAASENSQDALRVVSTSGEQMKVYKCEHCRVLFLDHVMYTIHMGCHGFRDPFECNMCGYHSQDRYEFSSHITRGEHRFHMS

Row | Structure (SMILES) | inhibition of IKZF1 HTRF signal [1] [%] | relative growth in counter assay (HEK293FT dCK*-only) [%] | relative growth recovery (HEK293FT dCK*-IKZF1) [%]
1 | CN[C@H]1CC[C@@H](c2ccc(Cl)c(Cl)c2)c2ccccc21 | -23.8 | 0.69 | -1.94
2 | O=C1c2c(O)cccc2Cc2cccc(O)c21 | 14 | -0.62 | -0.185
3 | Nc1nnc(-c2cccc(Cl)c2Cl)c(N)n1 | -57.4 | 0.9 | -1.71
4 | NC(=O)NC(=O)Cc1ccccc1 | -29.1 | 4.08 | -2.01
5 | CN(C)C(=O)C(CCN1CCC(O)(c2ccc(Cl)cc2)CC1)(c1ccccc1)c1ccccc1 [Loperamide HCl] | 3.48 | -7.07 | -1.04
6 | CN1CCN(C2=Nc3ccccc3Sc3ccc(Cl)cc32)CC1 [Clothiapine] | 23.7 | 0.53 | 0.605
7 | O=C2[C@]([C@]3=CC(Cl)=CC=C3OC)(F)C1=CC=C(C(F)(F)F)C=C1N2 [flindokalner] | -26.1 | -5.3 | -1.65
8 | CO[C@H]1/C=C/O[C@@]2(C)Oc3c(C)c(O)c4c(O)c(cc(O)c4c3C2=O)NC(=O)/C(C)=C\C=C\[C@H](C)[C@H](O)[C@@H](C)[C@@H](O)[C@@H](C)[C@H](OC(C)=O)[C@@H]1C [Rifamycin SV Sodium] | -36.7 | 2.23 | 0.23
9 | CCn1c(=O)[nH]c2cc(Cl)c(Cl)cc21 | -7.25 | 6.81 | -1.89
10 | CN(C)CCC=C1c2ccccc2CCc2ccccc21 [Amitriptyline HCl] | 22.6 | 6.15 | -1.42
11 | CN1CCN(CCCN2c3ccccc3Sc3ccc(Cl)cc32)CC1 | -26.7 | 4.19 | 1.47
12 | c1ccc(C(NCCNC(c2ccccc2)c2ccccc2)c2ccccc2)cc1 | -1.32 | 3.27 | 3.32
13 | COC(=O)Nc1ccc(-c2nc(N3CCOCC3)c3cnn(C4CCN(Cc5cccnc5)CC4)c3n2)cc1 | -7.75 | -33 | -12.9
14 | CC1(C)CCC2=C(O1)c1ccccc1C(=O)C2=O | -30 | -24.5 | -10.9
15 | NC(=O)c1cn([C@@H]2O[C@H](CO)[C@@H](O)[C@H]2O)c2ncnc(N)c2c1=O | -11.4 | -10.5 | -1.56
16 | O=C1c2c(O)ccc(O)c2C(=O)c2c(NCCNCCO)ccc(NCCNCCO)c21 | 5.77 | -35.5 | -13.7
17 | O=C(O)c1ccc(S(=O)(=O)N(Cc2ccc(OC(F)(F)F)cc2)c2ncc(C(F)(F)F)cc2Cl)cc1 | -23.7 | 5.77 | 2.16
18 | O=C(Nc1ccc(S(=O)(=O)Nc2nccs2)cc1)C(c1ccccc1)c1ccccc1 | -31.6 | -2.35 | -3.39
19 | Oc1cccc2cc3cccc(O)c3c(O)c12 [dithranol] | -46.9 | 3.52 | -0.86
20 | COc1ccccc1Oc1c(NS(=O)(=O)c2ccc(C)cn2)nc(-c2ccncc2)nc1OC [Avosentan] | -39.7 | -4.67 | -1.19
21 | O=[N+]([O-])c1ccc2nc(COCc3nc4ccc([N+](=O)[O-])cc4[nH]3)[nH]c2c1 | -34.1 | -3.14 | 4.2
22 | O=C(Nc1ccc(Cl)cc1)Nc1ccc(Cl)c(Cl)c1 [Triclocarban] | 15.1 | 3.72 | -1.68
23 | Cc1nnsc1C(=O)Nc1ccc(-n2nc(C(F)(F)F)cc2C(F)(F)F)cc1 | -28.9 | 3.65 | 0.005

Row | Structure (SMILES) | inhibition of IKZF1 HTRF signal [1] [%] | relative growth in counter assay (HEK293FT dCK*-only) [%] | relative growth recovery (HEK293FT dCK*-IKZF1) [%]
24 | COCC(=O)O[C@]1(CCN(C)CCCc2nc3ccccc3[nH]2)CCc2cc(F)ccc2[C@@H]1C(C)C [mibefradil] | -3.89 | -13.3 | -3.87
25 | C[C@H]1NCc2cc(-c3ccc4c(=O)c(C(=O)O)cn(C5CC5)c4c3OC(F)F)ccc21 [Garenoxacin (Mesylate hydrate)] | -29 | -3.04 | -1.59
26 | CNCCC(Oc1ccc(C(F)(F)F)cc1)c1ccccc1 (stereo not given) [Fluoxetine HCl] | -26.7 | -5.41 | 1.15
27 | CN1C(=O)CC(C)(c2ccccc2)C1=O (stereo not given) | 19.8 | 7.33 | 3
28 | CC(C)N(CCC(=O)c1ccc2ccccc2c1)Cc1ccccc1 | -41.5 | -2.68 | 0.035
29 | Cc1cc(/C=C2\SC(=O)N(c3ccccc3)C2=O)c(C)n1-c1cccnc1 | -32.6 | -4.98 | 0.895
30 | NS(=O)(=O)c1ccc(S(=O)(=O)Nc2cccc3c(Cl)c[nH]c23)cc1 [Indisulam] | -6.45 | -24.4 | -3.02
31 | O=C1C=CC(=O)C2=C1C1c3ccccc3C2c2ccccc21 | -32.2 | -0.91 | -0.735
32 | c1ccc(-c2ccc(C(c3ccccc3)n3ccnc3)cc2)cc1 (stereo not given) | 17.6 | 3.99 | -0.555
33 | C=C1/C(=C\C=C2/CCC[C@]3(C)[C@@H]([C@H](C)CCCC(C)(C)O)CC[C@@H]23)C[C@@H](O)C[C@@H]1O [Calcitriol (Rocaltrol)] | 7.56 | 31.2 | 4.81
34 | O=C1N(c2ccccc2)c2ccccc2C1(Cc1ccncc1)Cc1ccncc1 [linopirdine] | -39.8 | -2.22 | -3.48
35 | CCc1oc2ccccc2c1C(=O)c1cc(Br)c(O)c(Br)c1 | 11.6 | -6.05 | -2.28
36 | NC(=O)C(c1ccccc1)(c1ccc(F)cc1)c1ccc(F)cc1 [Senicapoc] | -28.5 | 2.14 | -0.855
37 | O=C(c1cccc(Cl)c1F)N1CCN(Cc2cccc(Nc3nccs3)n2)CC1 | -54.8 | -32.1 | -11.2
38 | CC(=NNc1nnc2c(n1)[nH]c1c(C)cccc12)c1ccccn1 | 40.7 | -31.6 | -12.7
39 | O=C(Nc1ccc(C(O)(C(F)(F)F)C(F)(F)F)cc1)c1ccc(C(F)(F)F)cc1 | -28.5 | 49.3 | 53.1
40 | Cc1ccnc(NS(=O)(=O)c2ccc(N)cc2)n1 | -32.2 | 1.25 | 1.5
41 | CN1CCN(c2ncc(-c3cc(Cl)cc(Cl)c3Cl)c(N)n2)CC1 [sipatrigine] | 11.5 | 5.22 | 2.4
42 | COC(=O)Nc1nc2cc(C(=O)c3cccs3)ccc2[nH]1 [nocodazole] | -12 | -33 | -11.6
43 | O=C(N/N=C/c1ccccc1O)c1ccccc1O | -40.4 | 0.05 | -2.29
44 | Clc1ccccc1C(c1ccccc1)(c1ccccc1)n1ccnc1 | -36.9 | 5.96 | 2.19
45 | COc1cc(N2CCC(N3CCN(C(=O)CNc4cccc5c4C(=O)N(C4CCC(=O)NC4=O)C5=O)CC3)CC2)ccc1Nc1ncc(Cl)c(Nc2ccccc2P(C)(C)=O)n1 (stereo not given) | 111 | -29.6 | -0.385
